± gives the standard deviation.
Tests used:
Settings in all cases: modulator concentration 10 µM
[1] = test system: RAW-Dual (murine macrophage reporter line); assay: NF-kB reporter (SEAP) activity fold change vs agonist alone; higher = enhanced NF-kB activity
Procedure, shortened: (§1)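 Overnight stimulation with a PRR agonist followed pre-incubation for 1 hour at 37 °C with compound at 10 μM final. This was done in RAW-Dual murine macrophage reporter cells seeded at 50 000 per well in 384-well plates. NF-κB (SEAP, QUANTI-Blue absorbance at 620 nm) and IRF (Lucia luciferase, QUANTI-Luc luminescence) were read from the supernatant. Each reporter's fold change relative to the mean agonist-only control on the same plate was averaged over replicate plates.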

[2] = test system: RAW-Dual (murine macrophage reporter line); assay: IRF reporter (Lucia luciferase) activity fold change vs agonist alone; higher = enhanced IRF activity
Procedure, shortened: as §1

[3] = test system: RAW-Dual (murine macrophage reporter line); assay: viability score (confluency relative to resting cells, overnight) (fraction); higher = more viable, active = viable (0.7 or more)
Procedure, shortened: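 RAW-Dual macrophages in 384-well plates were treated overnight with compound at 10 μM final. IncuCyte imaging recorded confluency, and IncuCyte software built two confluency masks across every imaged well. The viability score expresses confluency relative to resting cells and was judged against a cutoff, which a compound met only if both masks exceeded 70% of resting cells.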

[4] = agonist: CpG ODN 1826 0.5 ug/mL

Compound	NF-kB reporter [1, 4]	NF-kB reporter ([1]; agonist: LPS 0.1 ug/mL)	NF-kB reporter ([1]; agonist: MPLA […])	IRF reporter ([2]; agonist: 3'3'-cGAMP 10 ug/mL)	IRF reporter ([2]; agonist: LPS 0.1 ug/mL)	IRF reporter ([2]; agonist: MPLA […])	viability score [3]
Nc1ccc(O)c(C(=O)O)c1	1.08 ± 0.089	0.898 ± 0.12	1.04 ± 0.022	0.956 ± 0.053	0.923 ± 0.084	1.03 ± 0.13	0.989 (active)
Cc1cccc(OCCn2cc(C=Nn3cnnc3)c3ccccc32)c1	1.4 ± 0.11	1.12 ± 0.095	1.31 ± 0.13	0.992 ± 0.059	1.23 ± 0.11	1.5 ± 0.24	0.975 (active)
CN(C)C/C=C/C(=O)Nc1cc2c(Nc3ccc(F)c(Cl)c3)ncnc2cc1O[C@H]1CCOC1	0.0842 ± 0.0066	0.28 ± 0.053	0.266 ± 0.033	0.0559 ± 0.0049	0.0747 ± 0.015	0.0463 ± 0.0039	0.56 (inactive)
CNCC[C@H](Oc1cccc2ccccc12)c1cccs1	0.087 ± 0.0072	0.8 ± 0.08	1.08 ± 0.058	0.262 ± 0.019	1.02 ± 0.2	1.01 ± 0.27	0.333 (inactive)
CCN(CC)CCN1C(=O)C(O)=C(C(=O)c2ccc(C)cc2)C1c1ccccc1 (configuration not stated)	0.996 ± 0.078	0.974 ± 0.064	0.893 ± 0.041	0.827 ± 0.059	0.999 ± 0.11	0.896 ± 0.2	0.996 (active)
COc1ccc(Nc2nc(Nc3ccc(F)cc3)nc(N3CCOCC3)n2)cc1OC	0.409 ± 0.059	1.61 ± 0.14	2.96 ± 0.16	0.413 ± 0.036	1.36 ± 0.17	2.15 ± 0.54	0.905 (active)
COC(=O)C1=CN(CC2CCCO2)C=C(C(=O)OC)C1c1ccccc1OC (configuration not stated)	0.826 ± 0.066	0.849 ± 0.059	1.3 ± 0.37	0.996 ± 0.059	1.34 ± 0.094	1.41 ± 0.16	1.02 (active)
CC(=O)NC(c1ccccc1)c1c(OC(=O)COc2ccccc2)ccc2ccccc12 (configuration not stated)	0.73 ± 0.062	0.878 ± 0.049	0.714 ± 0.044	1.24 ± 0.062	0.987 ± 0.08	0.948 ± 0.12	1.01 (active)
CCOc1cc2ncc(C#N)c(Nc3ccc(F)c(Cl)c3)c2cc1NC(=O)/C=C/CN(C)C	0.714 ± 0.27	0.512 ± 0.048	0.445 ± 0.097	0.158 ± 0.019	0.374 ± 0.04	0.22 ± 0.019	0.968 (active)
Fc1ccc(Nc2nc(NN=Cc3ccc(Cl)cc3)nc(N3CCCCC3)n2)cc1	1.02 ± 0.087	0.949 ± 0.13	1.01 ± 0.1	1 ± 0.032	1.14 ± 0.12	1.24 ± 0.2	1.05 (active)
CC12CC3(C)CC(C)(C1)CC(C(=O)NC(C)(C)CO)(C2)C3	0.866 ± 0.067	0.867 ± 0.097	0.879 ± 0.09	0.996 ± 0.067	1.42 ± 0.096	1.52 ± 0.16	1 (active)
C[C@H](NC(=O)C(=O)Nc1ccccc1C(C)(C)C)C(=O)N[C@@H](CC(=O)O)C(=O)COc1c(F)c(F)cc(F)c1F	1.32 ± 0.33	0.434 ± 0.023	1.69 ± 0.12	0.51 ± 0.037	0.839 ± 0.14	1.07 ± 0.14	0.606 (inactive)
CC1CC(C)CN(C(=O)CSc2nnc(Cc3ccccc3)o2)C1 (configuration not stated)	0.917 ± 0.048	1.06 ± 0.091	0.879 ± 0.11	1.01 ± 0.071	0.944 ± 0.093	0.858 ± 0.34	0.981 (active)
COc1ccccc1NS(=O)(=O)c1cc2c3c(c1)CC(=O)N3CCC2	0.967 ± 0.088	1.03 ± 0.096	1.07 ± 0.071	0.992 ± 0.035	1.09 ± 0.15	0.871 ± 0.11	1.01 (active)
Nc1ncnc2c1ncn2[C@@H]1O[C@H](CO)[C@@H](O)[C@@H]1O.O	1.09 ± 0.064	1.02 ± 0.065	0.997 ± 0.058	0.714 ± 0.026	1.04 ± 0.13	1.18 ± 0.14	0.991 (active)
O=C(NCc1nc(C2CCCCC2)cs1)c1ccc(F)cc1	0.898 ± 0.05	1.16 ± 0.11	0.918 ± 0.047	1.03 ± 0.063	1.26 ± 0.094	1.1 ± 0.09	0.931 (active)
Cc1ccc(NC(=O)Nc2c(C)nc(N3CCN(C)CC3)nc2C)cc1F	0.993 ± 0.049	1.03 ± 0.11	0.818 ± 0.037	0.925 ± 0.046	1.21 ± 0.083	1.17 ± 0.15	0.97 (active)
COc1ccc(CCN(C)CCCC(C#N)(c2ccc(OC)c(OC)c2)C(C)C)cc1OC.Cl (configuration not stated)	0.742 ± 0.21	1.02 ± 0.25	1.12 ± 0.082	0.572 ± 0.018	1.32 ± 0.26	1.27 ± 0.12	0.977 (active)
CC(C)(C)N1CC(c2nc3ccccc3n2Cc2c(F)cccc2Cl)CC1=O (configuration not stated)	1.28 ± 0.094	1.1 ± 0.088	0.901 ± 0.041	1.2 ± 0.06	1.15 ± 0.1	1.28 ± 0.19	0.974 (active)
Cc1cccc(OCCCOc2cccc3cccnc23)c1C	0.735 ± 0.068	0.895 ± 0.055	1.07 ± 0.1	0.974 ± 0.053	1.44 ± 0.083	1.7 ± 0.22	0.978 (active)
Cc1cc(C)n(CCNc2nc3ccccc3s2)n1	1.07 ± 0.1	1.08 ± 0.085	1 ± 0.1	1.08 ± 0.055	1.18 ± 0.081	1.14 ± 0.29	0.993 (active)
Oc1ccc(CN2CCOCC2)cc1	1.05 ± 0.17	1.08 ± 0.094	0.971 ± 0.09	0.939 ± 0.06	1.24 ± 0.14	1.25 ± 0.13	0.995 (active)
CCOC(=O)n1ccn(C)c1=S	1.26 ± 0.21	1.04 ± 0.33	0.909 ± 0.067	0.913 ± 0.03	1.18 ± 0.48	1.11 ± 0.09	0.992 (active)
Oc1ccc(N=Cc2ccccc2F)cc1	0.861 ± 0.099	0.887 ± 0.079	1.1 ± 0.064	0.304 ± 0.012	0.686 ± 0.028	1.36 ± 0.14	0.879 (active)
O=C(NCCc1csc(-c2ccc(F)cc2)n1)c1ccc(Br)cc1	0.825 ± 0.064	1.18 ± 0.089	1.19 ± 0.043	0.693 ± 0.027	1.07 ± 0.11	1.19 ± 0.15	0.999 (active)
CO[C@@]1(NC(=O)CSCC#N)C(=O)N2C(C(=O)[O-])=C(CSc3nnnn3C)CS[C@@H]21 [Prestw-700]	0.993 ± 0.095	1.02 ± 0.088	0.927 ± 0.063	1 ± 0.033	1.47 ± 0.13	1.24 ± 0.12	0.997 (active)

Source: the supplement of paper PMC10646978
